Active and inactive are the calls of the source. Rule for the calls: active = hit-call score of the fitted dose curve at least 0.9, where 1 is the maximum; inactive = score below 0.9.
experiment: APR_HepG2_p53Act_1hr: Apredica 1-hour HepG2 Assay for p53 Activation (AID 2282671); conditions: high-content imaging, actives raise or lower the signal
Method: APR_HepG2_1hr is a cell-based, multiplexed-readout assay that uses HepG2, a human liver cell line, with measurements taken at 1 hour after chemical dosing in a 384-well plate.APR_HepG2_p53Act_1hr is one of 10 assay component(s) measured or calculated from the APR_HepG2_1hr assay. It is designed to make measurements of dna content, a form of viability reporter, as detected with fluorescence intensity signals by HCS Fluorescent Imaging technology.Data from the assay component APR_HepG2_p53Act_1hr was analyzed into 1 assay endpoint. This assay endpoint, APR_HepG2_p53Act_1hr, was analyzed with bidirectional fitting relative to DMSO as the negative control and baseline of activity. Using a type of viability reporter, measures of protein for gain or loss-of-signal activity can be used to understand the signaling at the pathway-level as they relate to the gene TP53. Furthermore, this assay endpoint can be referred to as a primary readout, because this assay has produced multiple assay endpoints where this one serves a signaling function. To generalize the intended target to other relatable targets, this assay endpoint is annotated to the dna binding intended target family, where the subfamily is tumor suppressor.
Cells were treated with dimethyl sulfoxide (DMSO) as a solvent control at a final concentration of 0.5% v/v or with compounds in DMSO with a resulting final DMSO concentration of 0.5% v/v. Compound treatment was done at concentrations of 0.39, 0.78, 1.56, 3.12, 6.24, 12.5, 25, 50, 100, and 200 uM in duplicate on each plate. Cells were treated with compounds for 1, 24, or 72 hr. Carbonyl […] m-chloro-phenylhydrazone (CCCP) and taxol were used as positive controls for mitochondrial function and cytoskeletal stability, respectively; DMSO served as the negative control for this experiment. Cells were fixed by the direct addition of 50 uL formaldehyde in Hank's Balanced Salt Solution (HBSS) to a final concentration of 3.7%. After incubation in the fixation medium for 30 min at room temperature (293-298 K), cells were rinsed twice with HBSS and treated with cell permeabilization buffer (16 uL of 0.5% Triton X-100) for 10 min at room temperature (293-298 K) before labeling. For mitochondrial membrane potential and mitochondrial measurements, pre-fixed cells were incubated with 50 uL of MitoTracker Red CMXRos (Invitrogen) at a concentration of 250 nM for 30 min before fixation. In the remaining cases, post-fixed cells were labeled by incubation with a multiplexed mixture of primary antibodies in HBSS for 60 min at room temperature (293-298 K) to detect immunoreactivity of c-Jun (1:500), phospho-histone H3 (1:100), phospho-histone H2A.x (1:200), p53 (1:400), alpha-tubulin (1:200) and Hoechst 33342 (2 ug/mL). Cells were labeled for multiplexed imaging on two separate plates: a) Hoechst 33342, MitoTracker Red, phospho-histone H3, and alpha-tubulin, and b) Hoechst 33342, phospho-histone H2A.x, and c-Jun. A final rinse with HBSS (50 uL) was performed before analysis. The primary and secondary antibodies for the proteins were phospho-histone H3 (rabbit anti-phospho-histone H3 and FITC-donkey anti-rabbit IgG), phospho-histone H2A.x (mouse anti-phospho-histone H2A.x and FITC-donkey anti-mouse IgG), c-Jun (rabbit anti-phospho-c-Jun and Cy3-donkey anti-rabbit IgG), p53 (sheep anti-p53 and Cy5-donkey anti-sheep IgG), alpha-tubulin (mouse anti-alpha-tubulin and Cy5-donkey anti-mouse IgG). These antibodies are available as the CellCiphr HepG2 assay kit (Millipore).Digital images of each well were captured using a Cellomics ArrayScan VTI (Thermo Scientific Cellomics) (0.8 NA objective, 0.63x optical coupler, and XF-93 filter set) at 20x magnification. The images were acquired using the autofocus feature of the ArrayScan instrument, which entails the following steps. First, the camera focuses on channel 1 (Hoechst 33342), where nuclei are identified. Second, a Z offset of 1 um is used for capturing mitochondria (MitoTracker Red). […]

SMILES	outcome	AC50
CCOP(=S)(OCC)OC(Cl)C(Cl)(Cl)Cl (stereo not given)	inactive	
CN1COCN(Cc2cnc(Cl)s2)C1=N[N+](=O)[O-]	inactive	
CCC(=O)Nc1ccc(Cl)c(Cl)c1	inactive	
CCCOc1nn(C(=O)NS(=O)(=O)c2ccccc2C(=O)OC)c(=O)n1C	inactive	
CNC(=O)ON=C(SC)C(=O)N(C)C	inactive	
CCOP(=S)(OCC)Oc1cc(C)nc(C(C)C)n1	inactive	
CNc1cnn(-c2cccc(C(F)(F)F)c2)c(=O)c1Cl	inactive	
CCOP(=O)(OCC)Oc1cc(C)nc(C(C)C)n1	inactive	
Cc1cc(C2CC2)nc(Nc2ccccc2)n1	inactive	
CCCCOC(=O)c1ccccc1C(=O)O	inactive	
Cc1nn(-c2cc(NS(C)(=O)=O)c(Cl)cc2Cl)c(=O)n1C(F)F	inactive	
CCCCSP(=O)(SCCCC)SCCCC	inactive	
CCC(=NOC/C=C/Cl)C1=C(O)CC(C2CCOCC2)CC1=O (stereo not given)	inactive	
CCNc1nc(Cl)nc(NC(C)(C)C#N)n1	inactive	
CNC(=O)ON=C(C)SC	inactive	
CC(C)[C@H](C(=O)O[C@H](C#N)c1cccc(Oc2ccccc2)c1)c1ccc(Cl)cc1	inactive	
Nc1nc(N)nc(NC2CC2)n1	inactive	
N#CSCSC#N	inactive	
CSc1nnc(C(C)(C)C)c(=O)n1N	inactive	
CON=C(C(=O)OC)c1ccccc1CON=C(C)c1cccc(C(F)(F)F)c1	inactive	

SMILES	outcome	AC50
CCCCOC(=O)[C@@H](C)Oc1ccc(Oc2ccc(C#N)cc2F)cc1	inactive	
FC(F)C(F)(F)OCC(Cn1cncn1)c1ccc(Cl)cc1Cl (stereo not given)	inactive	
CC[C@H](C)[C@H]1O[C@]2(C=C[C@@H]1C)C[C@@H]1C[C@@H](C/C=C(\C)[C@@H](O[C@H]3C[C@H](OC)[C@@H](O[C@H]4C[C@H](OC)[C@@H](NC)[C@H](C)O4)[C@H](C)O3)[C@@H](C)/C=C/C=C3\CO[C@@H]4[C@H](O)C(C)=C[C@@H](C(=O)O1)[C@]34O)O2		26.8 µM (active)
CCCCN(CC)c1c([N+](=O)[O-])cc(C(F)(F)F)cc1[N+](=O)[O-]	inactive	
CC(C1CC1)C(O)(Cn1cncn1)c1ccc(Cl)cc1 (stereo not given)	inactive	
S=C1NCCN1	inactive	
COP(=O)(OC)C(O)C(Cl)(Cl)Cl (stereo not given)	inactive	
CNC(=O)Oc1cccc2c1OC(C)(C)O2	inactive	
C#CC(C)(C)NC(=O)c1cc(Cl)cc(Cl)c1	inactive	
CC(C)N(C(=O)SCC(Cl)=C(Cl)Cl)C(C)C	inactive	
COP(=O)(NC(C)=O)SC (stereo not given)	inactive	
CCOC(=O)CC(SP(=O)(OC)OC)C(=O)OCC (stereo not given)	inactive	
CCCSP(=O)(OCC)Oc1ccc(Br)cc1Cl (stereo not given)	inactive	
C[Si](Cn1cncn1)(c1ccc(F)cc1)c1ccc(F)cc1	inactive	
COc1cc(OC)nc(Sc2cccc(Cl)c2C(=O)O)n1	inactive	
COc1cccc(C(=O)NN(C(=O)c2cc(C)cc(C)c2)C(C)(C)C)c1C	inactive	
CC(C)=CC1C(C(=O)OCN2C(=O)C3=C(CCCC3)C2=O)C1(C)C (stereo not given)	inactive	
CCOP(=S)(OCC)Oc1ccc([N+](=O)[O-])cc1	inactive	
COP(=O)(OC)SCn1c(=O)oc2cc(Cl)cnc21	inactive	
CC(Oc1cccc(Cl)c1)C(=O)O (stereo not given)	inactive	
